# Biological target: AMP-activated protein kinase, AMPK (Homo sapiens) (UniProt P54646+O43741+P54619+Q9UGJ0+Q9Y478+Q13131+Q9UGI9)
# Assay: AMP-dependent Kinase enzyme assay. An in vitro enzyme assay that detects ADP turnover that is directly proportional to AMPK activity. This uses naive AMPK that is activated during the assay with MK-8722
# Assay type: functional
# Set-up: scale not given: direction of the effect not stated beside the values
# Conditions: 30 µM
row,Compound,Percent Effect [%]
1,CC(C)Oc1ncccc1CNC(=O)NC(C)c1cccs1 (stereo not given),-3.91
2,CN1CCC(Nc2ccc(F)cc2OCC(F)(F)F)C1=O (stereo not given),-16.7
3,C[C@@H]1CN(C(=O)Cn2ccc3ncccc3c2=O)C[C@H](C)O1,-2.09
4,NS(=O)(=O)c1ccc(N2CCN(CCCc3cn[nH]c3)CC2)cc1,-5.73
5,CC(C)C(CCO)NC(=O)Nc1ccc(-c2csnn2)cc1 (stereo not given),13.2
6,NC(=O)COc1ccc(CN2CCC(O)(CN3CCCCC3)C2)cc1Cl (stereo not given),2.63
7,Cc1cc(C)n(CCCN(C)c2cc(N(C)C)ncn2)n1,0.376
8,COCCC(=O)N1CCCC(CCc2ccc(F)c(F)c2)C1 (stereo not given),8.62
9,Cc1cc(-n2cccn2)ccc1CN1CCOCC(CN(C)C)C1 (stereo not given),-0.486
10,Cc1cccc(NC(=O)N2CCOCC(CN(C)C)C2)c1C (stereo not given),-2.2
11,COC(=O)c1ccc(N(C(=O)c2cc(Cl)ccn2)C(C)C)c(C)c1,-4.91
12,Cc1cc(C)c(C(=O)N(C)CCN(C)C(=O)OC(C)(C)C)[nH]1,-0.277
13,CCOc1cccc(C(C(=O)O)N(C)Cc2cc(C)no2)c1 (stereo not given),7.67
14,CN(CCc1ccccn1)c1cnn(C)c(=O)c1Br,-11.5
15,C/C(Cl)=C/CNC(=O)[C@H]1CC[C@]2(CC1)CN(C)C(=O)c1ccccc1O2,7.27
16,Cc1ccc(CN(CCN(C)C)Cc2c(C)nc3sccn23)o1,14.3
17,Cc1nc2cc(-c3nccn3C)nn2c(N2CCC(O)CC2)c1C,20.2
18,CCC(Nc1ccc(CCN2CCOCC2)cc1)C(N)=O (stereo not given),-3.46
19,C[C@@H]1CN(C(=O)C2(Cn3cccn3)CC2)C[C@@]1(O)C1CCC1,5.58
20,CCC(=O)N1CCOC(c2cc(Nc3nncs3)cc(C)n2)C1 (stereo not given),23

row,Compound,Percent Effect [%]
1,COC(=O)C1CCN(C(=O)Cn2ccc(-c3ccsc3)n2)CC1,-3.29
2,NC(=O)C(NC1CCN(CC2CCCCC2)CC1)c1ccccc1 (stereo not given),0.144
3,C=C(C)CN(CC)C(=O)Nc1ccccc1CN(C)C(C)=O,-1.91
4,O=C(Nc1ccccc1F)NC1(CO)CCOCC1,-1.57
5,COc1ccc(OC)c(C(=O)Nc2cccnc2-n2cncn2)c1,2.13
6,COc1cc(-c2cccc3c2OC(CN)C3)ccc1O (stereo not given),59.7
7,OCCOCCNCC1(c2ccc(F)cc2)CCOC1 (stereo not given),-5.55
8,Cc1cc(N(C)CC2COc3ccccc3O2)nc(N)n1 (stereo not given),2.34
9,Cc1ccccc1SCC(=O)NC1CCC(O)CC1 (stereo not given),0.736
10,CCOc1ccc(NC(=O)NCCCN(C)S(C)(=O)=O)cc1C,-4.23
11,Cc1ccc(-c2cc(CS(=O)(=O)NC3CCCNC3=O)on2)cc1 (stereo not given),5.82
12,C[C@@H]1CN(Cc2nc(C(N)=O)no2)CC[C@@]1(O)C1CCOCC1,5.22
13,Cn1cccc1C(=O)N1CC[C@@]2(O)CCN(S(C)(=O)=O)C[C@H]2C1,4.08
14,CC(C)C(C(N)=O)c1cccc(Cl)c1 (stereo not given),-2.67
15,Cc1csc(C(=O)N2CC(S(=O)(=O)C3CCCCC3)C2)c1,-2.28
16,Cc1ccc(OCc2occc2C(=O)O)cc1,12.4
17,O=c1[nH]nc(CNCc2ccc(OC34CCCN(CC3)C4)cc2)[nH]1 (stereo not given),-7.25
18,Cn1cc(CNCCNc2ncc(Cl)cc2Cl)cn1,-10.3
19,NC(=O)COc1cccc(Cn2cccn2)c1,-6.59
20,CNC(=O)c1[nH]nc2c1CN(c1cc(C3CCCNC3)nc(C)n1)CC2 (stereo not given),18.4

# Reference: ChEMBL document CHEMBL3988442, “University of Dundee, Small-Polar-MMV Screening Library” (2021)
